This passage reports potentiation and outcome results from PubChem BioAssay.

Calls of active or inactive are those of the source.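 Rule for the calls, unless noted: active = primary screen hit whose fluorescence ratio, in both repeats, exceeds the weak agonist control mean by 3 SD; inactive = the rest.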

One test has as its system TRPC4 (transient receptor potential cation channel C4 beta), mouse. The test can be described thus: potentiation of DAMGO EC20 TRPC4 response – cell-based, second round, Fluo-4, HEK293 TRPC4beta/mu-opioid, 1 µM, confirmation (AID 2554). The conditions noted are these: DAMGO EC20, Fluo-4 calcium flux, at 1 µM; hits give high values. A general note: A change in cytosolic calcium serves as a functional read-out for many receptors and channels.
In the case of `CN(CCCNC(=O)CCCOc1cc(=O)n(C)c2ccccc12)Cc1ccccc1`, the potentiation was 21% (active).
Take `CCOc1ccccc1C(=O)NCCc1cnc[nH]1`: the result was inactive.
Still for that read-out and setting: next, `Cc1ccccc1-n1c(=O)c2c(n3cnnc13)-c1ccccc1CC21CCCCC1`: “inactive”; `CN(C)S(=O)(=O)N1CCC(CCCC2CCN(S(=O)(=O)N(C)C)CC2)CC1`: “inactive”.
As for `O=C(Nc1ccnn1C1CCN(Cc2cc3ccccc3[nH]2)CC1)C1CCOC1` (stereo not drawn), the result was inactive.
Regarding `C=CCOc1ccc(CN(C)Cc2nc3cc(C(F)(F)F)ccc3c(=O)[nH]2)cc1`, the result was inactive.
On the same count and under the same terms, next, `Cc1ccc(C(=O)C[n+]2cccc3cc(C)ccc32)cc1`: “inactive”; `CN(C)CCCN(C(=O)CCc1ccccc1)c1nc2ccc(F)cc2s1`: “inactive”.
Regarding `CC(=O)n1cc([C@@H]2C=C(C(=O)NCc3ccccc3)O[C@H](OCc3ccc(CO)cc3)C2)c2ccccc21`, the outcome was inactive.
The same measure, in the same setting: next, `O=C(O)CCCN1C(=O)/C(=C\c2ccc(-c3nc4ccccc4s3)o2)SC1=S`: “inactive”.
Turning to `CCOCCCn1c(=S)[nH]c2cc(C(=O)NCCCN(CC)CC)ccc2c1=O`, the potentiation was 18% (active).
In the case of `O=C(NCc1ccccc1)c1ccc(S(=O)(=O)Nc2cccc(C(F)(F)F)c2)cc1`, the result was inactive.
For the compound `CCOC(=O)C1CCCN(C(=O)CCCn2nnnc2CN2CCOCC2)C1` (stereo not drawn), the outcome was inactive.
Still for that read-out and setting: next, `COc1cc(OC)c2c(-c3ccccc3)cc(=O)oc2c1C(CCN1CCCCC1)c1ccc(N(C)C)cc1` (stereo not drawn): “inactive”.
Still for that read-out and setting: next, `CCCCCCCCCC[n+]1cccc2c3ccccc3ccc21`: “inactive”; `CC(C)NS(=O)(=O)c1ccc(NC(=O)C(C)Oc2ccc(C(=O)c3ccccc3)cc2)cc1` (stereo not drawn): “inactive”.
With `Cc1ccc(C(=O)NNC(=O)C2CSC3(C)CCC(=O)N23)cc1` (stereo not drawn), the outcome was inactive.
Consider `CCCc1nc2oc3c(NCCCN(C)C)ncnc3c2c2c1CCCC2`, for which the outcome was inactive.
Regarding `CCc1nc2ccccc2n1Cc1ccccc1F`, the outcome was inactive.
The same measure, in the same setting: next, `O=C(Cc1ccccc1)Nc1cccc(NC(=O)c2cccs2)c1`: “inactive”.
In the case of `CCCCN(CC)CCCNC(=O)c1cc2cc3ccc(C)cc3nc2o1`, the potentiation was 19% (active).
For the compound `O=C1C=CC(=O)N1CCNc1ncc(C(F)(F)F)cc1Cl`, the outcome was inactive.
Turning to `Cc1cc(NC(=O)CSCC(=O)Nc2ccc(Cl)c(C(F)(F)F)c2)no1`, the result was inactive.
Regarding `Cc1ccc2c(c1)C1CN(C)CCC1N2C(=S)NC(=O)c1ccc(Br)cc1` (stereo not drawn), the result was inactive.
On the same count and under the same terms, next, `CCc1nc2ccccc2n1Cc1ccc(F)cc1`: “inactive”; `CCN(CC)CCSc1nnc2c3ccccc3n(Cc3ccccc3)c2n1`: “inactive”.
The same measure, in the same setting: next, `CCN1C2=NCCCN2c2cc(C)c(C)cc21`: “inactive”.
On the same count and under the same terms, next, `Cc1cc(C)c2c(=O)n(CC(=O)Nc3cccc(Cl)c3C)sc2n1`: “inactive”.
Turning to `COc1cc(C2(c3ccc(O)c(OC)c3)C(=O)Nc3c(C)cc(Br)cc32)ccc1O`, the outcome was inactive.
The same measure, in the same setting: next, `COc1ccc(CC2(CO)CCN(C/C=C/c3ccccc3OC)CC2)cc1`: “inactive”.
Same read-out and setting: next, `Cc1nn(-c2cc(C(F)(F)F)ccc2Cl)c2nc(C(Cl)(Cl)Cl)[nH]c(=O)c12`: “inactive”; `Cc1ccc(C(=O)O)cc1N=Cc1cc(Br)cc(Br)c1O`: “inactive”.
In the case of `CCOc1ccc(N=CNc2ccc(OCC)cc2)cc1`, the potentiation is 18% (active).
As to `CCN(CC)c1ncnc2sc3c(c12)CCC3`, the outcome was inactive.
Still for that read-out and setting: next, `COc1ccc(NS(=O)(=O)c2ccc3ccccc3c2)c2ncccc12`: “inactive”; `CCN1CCN(CCC(=O)Nc2ccccc2OC)CC1`: “inactive”.
As for `COc1cc(NC(=O)CSc2ncnc3sc4c(c23)CCC(C)C4)c(C(=O)O)cc1OC` (stereo not drawn), the outcome was inactive.
Same read-out and setting: next, `Cc1[nH]nc(-c2ccc(O)cc2O)c1-c1nc2ccccc2s1`: “inactive”; `CC1CCC2C(C1)c1sc(=O)[nH]c1SC2(C)C` (stereo not drawn): “inactive”.

Another test concerns TRPC4 beta (transient receptor potential cation channel C4), mouse. The test can be described thus: potentiation of DAMGO EC20 TRPC4 response – cell-based, Fluo-4, HEK293 TRPC4beta/mu-opioid, confirmation (AID 2555;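 active = primary screen hit whose calcium fluorescence ratio, in both repeats, exceeds the weak agonist control mean by 3 SD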). The following applies: DAMGO EC20, Fluo-4 calcium flux, at 10 µM; hits give high values.
As to `CN(CCCNC(=O)CCCOc1cc(=O)n(C)c2ccccc12)Cc1ccccc1`, the potentiation was 14% (active).
The same measure, in the same setting: next, `CCOc1ccccc1C(=O)NCCc1cnc[nH]1`: 10% (active).
`Cc1ccccc1-n1c(=O)c2c(n3cnnc13)-c1ccccc1CC21CCCCC1`: the outcome was inactive.
As to `CN(C)S(=O)(=O)N1CCC(CCCC2CCN(S(=O)(=O)N(C)C)CC2)CC1`, the potentiation is 11% (active).
Turning to `O=C(Nc1ccnn1C1CCN(Cc2cc3ccccc3[nH]2)CC1)C1CCOC1` (stereo not drawn), the outcome was inactive.
The same measure, in the same setting: next, `C=CCOc1ccc(CN(C)Cc2nc3cc(C(F)(F)F)ccc3c(=O)[nH]2)cc1`: “inactive”; `Cc1ccc(C(=O)C[n+]2cccc3cc(C)ccc32)cc1`: “inactive”; `CN(C)CCCN(C(=O)CCc1ccccc1)c1nc2ccc(F)cc2s1`: “inactive”.
Same read-out and setting: next, `CC(=O)n1cc([C@@H]2C=C(C(=O)NCc3ccccc3)O[C@H](OCc3ccc(CO)cc3)C2)c2ccccc21`: “inactive”.
For `O=C(O)CCCN1C(=O)/C(=C\c2ccc(-c3nc4ccccc4s3)o2)SC1=S`, the potentiation was 10% (active).
On the same count and under the same terms, next, `CCOCCCn1c(=S)[nH]c2cc(C(=O)NCCCN(CC)CC)ccc2c1=O`: 10% (active); `O=C(NCc1ccccc1)c1ccc(S(=O)(=O)Nc2cccc(C(F)(F)F)c2)cc1`: 46% (active).
Take `CCOC(=O)C1CCCN(C(=O)CCCn2nnnc2CN2CCOCC2)C1` (stereo not drawn): the result was inactive.
Same read-out and setting: next, `COc1cc(OC)c2c(-c3ccccc3)cc(=O)oc2c1C(CCN1CCCCC1)c1ccc(N(C)C)cc1` (stereo not drawn): “inactive”.
Still for that read-out and setting: next, `CCCCCCCCCC[n+]1cccc2c3ccccc3ccc21`: “inactive”.
Turning to `CC(C)NS(=O)(=O)c1ccc(NC(=O)C(C)Oc2ccc(C(=O)c3ccccc3)cc2)cc1` (stereo not drawn), the potentiation was 36% (active).
Consider `Cc1ccc(C(=O)NNC(=O)C2CSC3(C)CCC(=O)N23)cc1` (stereo not drawn), for which the outcome was inactive.
Same read-out and setting: next, `CCCc1nc2oc3c(NCCCN(C)C)ncnc3c2c2c1CCCC2`: “inactive”.
Still for that read-out and setting: next, `CCc1nc2ccccc2n1Cc1ccccc1F`: “inactive”; `O=C(Cc1ccccc1)Nc1cccc(NC(=O)c2cccs2)c1`: “inactive”.
On the same count and under the same terms, next, `CCCCN(CC)CCCNC(=O)c1cc2cc3ccc(C)cc3nc2o1`: “inactive”; `O=C1C=CC(=O)N1CCNc1ncc(C(F)(F)F)cc1Cl`: “inactive”.
As to `Cc1cc(NC(=O)CSCC(=O)Nc2ccc(Cl)c(C(F)(F)F)c2)no1`, the outcome was inactive.
With `Cc1ccc2c(c1)C1CN(C)CCC1N2C(=S)NC(=O)c1ccc(Br)cc1` (stereo not drawn), the potentiation was 15% (active).
In the case of `CCc1nc2ccccc2n1Cc1ccc(F)cc1`, the outcome was inactive.
Still for that read-out and setting: next, `CCN(CC)CCSc1nnc2c3ccccc3n(Cc3ccccc3)c2n1`: “inactive”; `CCN1C2=NCCCN2c2cc(C)c(C)cc21`: “inactive”.
`Cc1cc(C)c2c(=O)n(CC(=O)Nc3cccc(Cl)c3C)sc2n1`: the potentiation was 14% (active).
`COc1cc(C2(c3ccc(O)c(OC)c3)C(=O)Nc3c(C)cc(Br)cc32)ccc1O`: the potentiation was 22% (active).
Take `COc1ccc(CC2(CO)CCN(C/C=C/c3ccccc3OC)CC2)cc1`: the outcome was inactive.
On the same count and under the same terms, next, `Cc1nn(-c2cc(C(F)(F)F)ccc2Cl)c2nc(C(Cl)(Cl)Cl)[nH]c(=O)c12`: “inactive”; `Cc1ccc(C(=O)O)cc1N=Cc1cc(Br)cc(Br)c1O`: “inactive”.
For `CCOc1ccc(N=CNc2ccc(OCC)cc2)cc1`, the result was inactive.
Same read-out and setting: next, `CCN(CC)c1ncnc2sc3c(c12)CCC3`: “inactive”; `COc1ccc(NS(=O)(=O)c2ccc3ccccc3c2)c2ncccc12`: “inactive”.
With `CCN1CCN(CCC(=O)Nc2ccccc2OC)CC1`, the potentiation was 11% (active).
Consider `COc1cc(NC(=O)CSc2ncnc3sc4c(c23)CCC(C)C4)c(C(=O)O)cc1OC` (stereo not drawn), for which the result was inactive.
The same measure, in the same setting: next, `Cc1[nH]nc(-c2ccc(O)cc2O)c1-c1nc2ccccc2s1`: “inactive”; `CC1CCC2C(C1)c1sc(=O)[nH]c1SC2(C)C` (stereo not drawn): “inactive”.
